Legend:
Assay in all cases: log2 ratio of Biotin-Ahx-Ub-VS probe labelling (fragment/DMSO); higher = less target engagement (more negative = stronger competition), active = hit call of the paper (q ≤ 0.05, log2 ratio ≤ -1)
Conditions in all cases: compound concentration: 200 uM; treatment time: 3 h
USP42 = molecular target: T1, USP42 (UniProt Q9H9J4)
T1 sequence (whole entry): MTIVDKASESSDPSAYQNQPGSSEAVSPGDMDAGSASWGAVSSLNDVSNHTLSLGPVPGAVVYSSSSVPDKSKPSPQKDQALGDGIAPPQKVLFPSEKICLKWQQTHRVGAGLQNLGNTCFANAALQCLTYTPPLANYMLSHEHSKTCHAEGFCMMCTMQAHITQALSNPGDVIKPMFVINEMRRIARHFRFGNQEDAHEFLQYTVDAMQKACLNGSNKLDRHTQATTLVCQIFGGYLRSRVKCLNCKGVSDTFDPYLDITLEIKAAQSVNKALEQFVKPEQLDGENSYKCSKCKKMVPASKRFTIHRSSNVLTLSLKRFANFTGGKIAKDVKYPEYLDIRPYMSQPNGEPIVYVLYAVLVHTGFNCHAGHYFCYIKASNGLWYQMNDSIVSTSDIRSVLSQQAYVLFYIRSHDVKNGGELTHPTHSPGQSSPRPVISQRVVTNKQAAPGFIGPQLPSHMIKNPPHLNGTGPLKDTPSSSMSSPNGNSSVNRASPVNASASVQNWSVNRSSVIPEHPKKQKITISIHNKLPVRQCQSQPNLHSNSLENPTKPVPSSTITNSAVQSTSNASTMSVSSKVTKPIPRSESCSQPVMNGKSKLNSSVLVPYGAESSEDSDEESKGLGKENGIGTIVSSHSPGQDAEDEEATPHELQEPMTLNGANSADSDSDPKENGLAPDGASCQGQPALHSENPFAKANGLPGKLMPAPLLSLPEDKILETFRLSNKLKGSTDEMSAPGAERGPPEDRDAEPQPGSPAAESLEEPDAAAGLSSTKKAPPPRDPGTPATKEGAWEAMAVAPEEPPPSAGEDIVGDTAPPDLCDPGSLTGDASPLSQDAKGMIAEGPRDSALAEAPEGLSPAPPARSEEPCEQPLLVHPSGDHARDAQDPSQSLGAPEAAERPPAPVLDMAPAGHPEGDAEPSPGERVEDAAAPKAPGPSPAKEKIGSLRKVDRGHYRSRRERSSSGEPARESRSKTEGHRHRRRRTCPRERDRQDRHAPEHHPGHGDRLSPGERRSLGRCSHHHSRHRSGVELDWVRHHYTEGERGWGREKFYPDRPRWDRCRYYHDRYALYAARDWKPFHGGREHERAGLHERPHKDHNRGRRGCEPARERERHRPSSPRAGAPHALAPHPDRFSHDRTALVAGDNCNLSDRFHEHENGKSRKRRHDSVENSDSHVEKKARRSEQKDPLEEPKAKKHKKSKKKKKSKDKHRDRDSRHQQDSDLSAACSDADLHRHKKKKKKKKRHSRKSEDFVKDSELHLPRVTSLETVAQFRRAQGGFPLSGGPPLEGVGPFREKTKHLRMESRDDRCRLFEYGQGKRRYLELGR
Outline: (§1)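 Average log2 ratios of fragment over vehicle were obtained by unpaired t-test from global-median-normalised Spectronaut label-free quantities. Proteins with ≥2 unique peptides were included. HEK293T lysate (495 µg per sample) was treated in triplicate with fragment at 200 µM or vehicle for 3 h, then with Biotin-Ahx-Ub-VS at 0.5 µM final for 1 h, and labelled DUBs were NeutrAvidin-enriched and run by diaPASEF LC-MS/MS.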

USP46 = USP46 (UniProt P62068)
Chain of USP46 (P62068 whole entry): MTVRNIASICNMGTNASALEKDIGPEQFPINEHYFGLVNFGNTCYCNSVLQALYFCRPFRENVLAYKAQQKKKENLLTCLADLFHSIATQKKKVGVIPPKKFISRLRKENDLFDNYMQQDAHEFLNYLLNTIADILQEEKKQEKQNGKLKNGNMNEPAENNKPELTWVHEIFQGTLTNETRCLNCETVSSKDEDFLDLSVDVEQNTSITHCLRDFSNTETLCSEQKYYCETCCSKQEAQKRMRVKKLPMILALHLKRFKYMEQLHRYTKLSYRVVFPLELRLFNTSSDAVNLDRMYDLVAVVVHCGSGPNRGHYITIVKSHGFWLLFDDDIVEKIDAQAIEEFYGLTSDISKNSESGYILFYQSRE
Outline: as §1

USP47 = molecular target: T2, USP47 (UniProt Q96K76)
T2 sequence (whole entry): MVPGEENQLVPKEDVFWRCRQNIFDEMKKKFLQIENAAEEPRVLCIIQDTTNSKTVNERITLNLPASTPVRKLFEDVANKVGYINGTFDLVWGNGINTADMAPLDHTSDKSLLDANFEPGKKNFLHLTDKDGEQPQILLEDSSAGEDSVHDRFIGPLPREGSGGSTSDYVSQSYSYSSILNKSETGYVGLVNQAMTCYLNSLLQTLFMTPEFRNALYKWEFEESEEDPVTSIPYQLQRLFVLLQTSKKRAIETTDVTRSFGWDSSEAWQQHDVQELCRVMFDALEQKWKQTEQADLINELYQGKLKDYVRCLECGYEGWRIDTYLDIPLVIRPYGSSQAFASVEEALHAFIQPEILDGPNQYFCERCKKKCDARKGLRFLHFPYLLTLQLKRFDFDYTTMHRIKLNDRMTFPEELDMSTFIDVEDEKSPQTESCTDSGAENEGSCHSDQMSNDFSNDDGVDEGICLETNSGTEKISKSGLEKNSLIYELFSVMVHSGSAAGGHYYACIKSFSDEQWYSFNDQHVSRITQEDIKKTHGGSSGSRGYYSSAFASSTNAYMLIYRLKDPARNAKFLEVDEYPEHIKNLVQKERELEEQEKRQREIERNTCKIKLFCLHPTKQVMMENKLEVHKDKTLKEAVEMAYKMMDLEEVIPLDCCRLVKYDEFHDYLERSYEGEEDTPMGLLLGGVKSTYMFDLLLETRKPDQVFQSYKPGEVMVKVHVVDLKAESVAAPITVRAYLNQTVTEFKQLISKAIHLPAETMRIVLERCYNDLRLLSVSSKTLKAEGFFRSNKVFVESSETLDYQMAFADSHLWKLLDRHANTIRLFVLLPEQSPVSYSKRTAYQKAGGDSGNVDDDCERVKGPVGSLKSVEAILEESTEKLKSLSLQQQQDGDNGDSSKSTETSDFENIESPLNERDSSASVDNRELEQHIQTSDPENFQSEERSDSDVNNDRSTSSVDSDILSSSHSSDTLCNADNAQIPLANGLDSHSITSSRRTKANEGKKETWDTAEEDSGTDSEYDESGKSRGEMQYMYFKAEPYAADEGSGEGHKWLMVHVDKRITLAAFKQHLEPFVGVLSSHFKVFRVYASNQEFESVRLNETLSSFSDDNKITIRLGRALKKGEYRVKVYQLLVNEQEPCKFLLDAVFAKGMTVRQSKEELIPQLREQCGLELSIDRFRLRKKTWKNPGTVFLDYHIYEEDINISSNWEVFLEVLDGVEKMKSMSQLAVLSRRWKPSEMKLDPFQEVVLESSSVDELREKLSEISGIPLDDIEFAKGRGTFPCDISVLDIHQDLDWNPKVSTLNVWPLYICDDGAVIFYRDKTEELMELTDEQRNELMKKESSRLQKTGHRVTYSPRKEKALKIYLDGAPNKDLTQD
Outline: as §1

USP48 = molecular target: T3, USP48 (UniProt Q86UV5)
T3 sequence (whole entry): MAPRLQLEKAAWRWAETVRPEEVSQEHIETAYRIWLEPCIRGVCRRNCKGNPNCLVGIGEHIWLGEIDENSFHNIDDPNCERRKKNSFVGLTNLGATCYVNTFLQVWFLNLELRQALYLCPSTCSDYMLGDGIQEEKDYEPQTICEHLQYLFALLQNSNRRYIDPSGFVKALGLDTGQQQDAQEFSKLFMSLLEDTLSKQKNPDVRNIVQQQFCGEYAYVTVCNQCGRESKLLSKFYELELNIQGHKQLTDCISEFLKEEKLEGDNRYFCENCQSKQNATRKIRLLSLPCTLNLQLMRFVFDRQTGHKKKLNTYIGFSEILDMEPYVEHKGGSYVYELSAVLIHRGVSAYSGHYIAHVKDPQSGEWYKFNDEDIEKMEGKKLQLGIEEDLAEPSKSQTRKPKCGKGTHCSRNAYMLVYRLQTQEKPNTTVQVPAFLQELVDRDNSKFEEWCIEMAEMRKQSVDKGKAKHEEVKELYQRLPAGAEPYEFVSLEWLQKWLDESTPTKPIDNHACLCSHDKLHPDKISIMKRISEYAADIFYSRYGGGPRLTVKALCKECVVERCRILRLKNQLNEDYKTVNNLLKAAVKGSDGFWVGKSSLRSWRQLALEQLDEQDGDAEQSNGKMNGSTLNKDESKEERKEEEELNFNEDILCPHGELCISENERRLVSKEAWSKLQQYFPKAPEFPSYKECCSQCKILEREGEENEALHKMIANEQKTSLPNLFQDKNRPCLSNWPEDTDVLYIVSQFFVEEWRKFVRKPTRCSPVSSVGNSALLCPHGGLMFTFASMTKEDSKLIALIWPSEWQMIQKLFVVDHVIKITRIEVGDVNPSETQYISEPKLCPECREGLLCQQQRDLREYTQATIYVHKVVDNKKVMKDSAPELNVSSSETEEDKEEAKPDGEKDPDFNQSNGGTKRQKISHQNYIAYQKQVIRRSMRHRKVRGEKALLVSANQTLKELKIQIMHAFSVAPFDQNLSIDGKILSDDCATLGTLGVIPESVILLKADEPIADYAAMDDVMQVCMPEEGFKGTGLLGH
Outline: as §1

USP5 = molecular target: T4, USP5 (UniProt P45974)
T4 sequence (whole entry): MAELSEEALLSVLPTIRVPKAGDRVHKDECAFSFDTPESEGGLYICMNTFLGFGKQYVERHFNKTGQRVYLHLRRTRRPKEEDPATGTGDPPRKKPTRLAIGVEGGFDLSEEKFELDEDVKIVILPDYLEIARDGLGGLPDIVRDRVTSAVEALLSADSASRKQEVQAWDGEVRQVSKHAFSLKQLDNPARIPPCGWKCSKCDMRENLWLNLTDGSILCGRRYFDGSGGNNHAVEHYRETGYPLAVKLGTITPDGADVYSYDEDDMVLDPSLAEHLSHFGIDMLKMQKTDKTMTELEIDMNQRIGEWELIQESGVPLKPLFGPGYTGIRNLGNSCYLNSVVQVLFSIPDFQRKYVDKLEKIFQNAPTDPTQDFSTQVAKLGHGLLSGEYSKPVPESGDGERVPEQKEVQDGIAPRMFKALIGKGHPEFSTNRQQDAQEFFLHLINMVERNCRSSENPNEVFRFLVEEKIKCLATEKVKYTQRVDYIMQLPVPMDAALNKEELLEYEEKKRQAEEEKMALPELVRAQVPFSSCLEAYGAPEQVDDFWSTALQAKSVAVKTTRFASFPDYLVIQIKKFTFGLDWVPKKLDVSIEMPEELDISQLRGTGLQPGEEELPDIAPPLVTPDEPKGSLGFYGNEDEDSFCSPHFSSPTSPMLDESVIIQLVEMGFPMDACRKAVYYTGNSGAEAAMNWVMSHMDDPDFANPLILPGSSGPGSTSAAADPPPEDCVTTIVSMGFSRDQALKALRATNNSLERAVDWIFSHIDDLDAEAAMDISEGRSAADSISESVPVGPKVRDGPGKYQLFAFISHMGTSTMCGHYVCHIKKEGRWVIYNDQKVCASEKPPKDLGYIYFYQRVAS
Outline: as §1

USP54 = USP54 (UniProt Q70EL1)
Chain of USP54 (Q70EL1 whole entry): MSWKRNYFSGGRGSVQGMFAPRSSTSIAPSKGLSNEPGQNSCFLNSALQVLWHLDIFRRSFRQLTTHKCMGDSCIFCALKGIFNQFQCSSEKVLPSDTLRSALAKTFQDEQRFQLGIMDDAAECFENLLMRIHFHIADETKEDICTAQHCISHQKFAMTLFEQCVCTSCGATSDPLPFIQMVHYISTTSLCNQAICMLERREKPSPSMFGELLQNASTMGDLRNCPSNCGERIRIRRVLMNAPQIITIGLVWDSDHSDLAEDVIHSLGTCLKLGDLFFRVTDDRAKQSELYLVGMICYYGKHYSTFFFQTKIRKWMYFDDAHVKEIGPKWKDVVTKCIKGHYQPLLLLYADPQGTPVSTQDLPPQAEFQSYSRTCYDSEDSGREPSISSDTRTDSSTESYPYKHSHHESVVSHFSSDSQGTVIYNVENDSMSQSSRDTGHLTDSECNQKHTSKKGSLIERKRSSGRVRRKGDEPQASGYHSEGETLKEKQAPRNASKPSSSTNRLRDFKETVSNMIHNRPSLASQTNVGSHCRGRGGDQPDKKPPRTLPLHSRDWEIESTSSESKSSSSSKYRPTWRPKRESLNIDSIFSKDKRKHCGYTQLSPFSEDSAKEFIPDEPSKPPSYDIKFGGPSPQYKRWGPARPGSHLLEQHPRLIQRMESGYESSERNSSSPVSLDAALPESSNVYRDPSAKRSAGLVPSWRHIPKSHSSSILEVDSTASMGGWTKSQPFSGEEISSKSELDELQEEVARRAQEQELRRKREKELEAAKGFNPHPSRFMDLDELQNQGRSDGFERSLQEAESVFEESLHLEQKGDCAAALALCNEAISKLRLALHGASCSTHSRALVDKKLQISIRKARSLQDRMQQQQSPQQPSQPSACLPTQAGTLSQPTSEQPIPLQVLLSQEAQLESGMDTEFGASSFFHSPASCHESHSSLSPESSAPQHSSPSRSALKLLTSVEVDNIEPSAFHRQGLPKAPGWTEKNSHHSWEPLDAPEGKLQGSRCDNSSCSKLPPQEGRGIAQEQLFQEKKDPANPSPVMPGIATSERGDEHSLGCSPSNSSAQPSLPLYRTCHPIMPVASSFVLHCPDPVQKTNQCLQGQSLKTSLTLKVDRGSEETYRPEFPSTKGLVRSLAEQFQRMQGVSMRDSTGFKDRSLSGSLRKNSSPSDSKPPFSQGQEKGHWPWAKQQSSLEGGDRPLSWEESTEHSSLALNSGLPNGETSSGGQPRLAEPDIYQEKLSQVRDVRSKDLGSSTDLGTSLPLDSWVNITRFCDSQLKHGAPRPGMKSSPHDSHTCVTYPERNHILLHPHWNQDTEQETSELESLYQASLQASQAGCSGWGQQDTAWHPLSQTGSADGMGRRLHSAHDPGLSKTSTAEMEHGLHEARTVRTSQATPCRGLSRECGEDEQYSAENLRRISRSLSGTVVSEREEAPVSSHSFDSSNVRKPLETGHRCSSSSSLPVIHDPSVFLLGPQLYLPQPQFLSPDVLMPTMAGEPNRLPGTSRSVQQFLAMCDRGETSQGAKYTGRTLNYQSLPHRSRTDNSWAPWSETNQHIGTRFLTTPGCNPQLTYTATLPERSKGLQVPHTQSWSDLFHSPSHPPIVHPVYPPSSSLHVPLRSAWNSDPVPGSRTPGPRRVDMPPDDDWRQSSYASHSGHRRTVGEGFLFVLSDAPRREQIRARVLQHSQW
Outline: as §1

USP7 = USP7 (UniProt Q93009)
Outline: as §1

USP8 = molecular target: T5, USP8 (UniProt P40818)
T5 sequence (whole entry): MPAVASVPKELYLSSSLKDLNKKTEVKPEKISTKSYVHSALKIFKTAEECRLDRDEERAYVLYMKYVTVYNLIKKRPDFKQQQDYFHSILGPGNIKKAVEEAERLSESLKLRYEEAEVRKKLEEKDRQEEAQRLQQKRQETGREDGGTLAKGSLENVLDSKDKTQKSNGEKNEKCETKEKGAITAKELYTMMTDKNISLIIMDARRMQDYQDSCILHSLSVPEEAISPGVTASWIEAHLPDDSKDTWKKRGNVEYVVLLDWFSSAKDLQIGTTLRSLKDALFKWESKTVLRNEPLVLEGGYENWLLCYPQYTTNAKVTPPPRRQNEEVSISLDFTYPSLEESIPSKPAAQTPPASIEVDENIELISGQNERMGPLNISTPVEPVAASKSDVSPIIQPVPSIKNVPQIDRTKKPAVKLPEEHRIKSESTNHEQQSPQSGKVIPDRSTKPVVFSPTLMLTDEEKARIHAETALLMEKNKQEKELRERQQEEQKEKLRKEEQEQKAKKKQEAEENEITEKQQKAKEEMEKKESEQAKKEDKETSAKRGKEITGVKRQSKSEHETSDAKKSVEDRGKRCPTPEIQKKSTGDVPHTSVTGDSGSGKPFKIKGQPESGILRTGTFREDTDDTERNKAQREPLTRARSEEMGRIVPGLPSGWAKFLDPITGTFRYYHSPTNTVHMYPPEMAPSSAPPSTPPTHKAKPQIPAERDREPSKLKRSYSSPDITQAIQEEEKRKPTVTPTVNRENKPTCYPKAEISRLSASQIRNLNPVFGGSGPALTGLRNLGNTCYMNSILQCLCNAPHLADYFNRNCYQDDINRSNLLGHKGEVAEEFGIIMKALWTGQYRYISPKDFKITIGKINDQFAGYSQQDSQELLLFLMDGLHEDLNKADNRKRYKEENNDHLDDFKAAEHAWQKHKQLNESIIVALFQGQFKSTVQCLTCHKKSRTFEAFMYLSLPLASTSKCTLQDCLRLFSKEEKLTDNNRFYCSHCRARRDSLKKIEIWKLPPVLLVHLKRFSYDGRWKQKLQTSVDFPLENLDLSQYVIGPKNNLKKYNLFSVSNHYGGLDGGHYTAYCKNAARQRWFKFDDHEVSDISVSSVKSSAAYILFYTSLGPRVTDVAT
Outline: as §1

USP9X = USP9X (UniProt Q93008)
Chain of USP9X (Q93008 whole entry): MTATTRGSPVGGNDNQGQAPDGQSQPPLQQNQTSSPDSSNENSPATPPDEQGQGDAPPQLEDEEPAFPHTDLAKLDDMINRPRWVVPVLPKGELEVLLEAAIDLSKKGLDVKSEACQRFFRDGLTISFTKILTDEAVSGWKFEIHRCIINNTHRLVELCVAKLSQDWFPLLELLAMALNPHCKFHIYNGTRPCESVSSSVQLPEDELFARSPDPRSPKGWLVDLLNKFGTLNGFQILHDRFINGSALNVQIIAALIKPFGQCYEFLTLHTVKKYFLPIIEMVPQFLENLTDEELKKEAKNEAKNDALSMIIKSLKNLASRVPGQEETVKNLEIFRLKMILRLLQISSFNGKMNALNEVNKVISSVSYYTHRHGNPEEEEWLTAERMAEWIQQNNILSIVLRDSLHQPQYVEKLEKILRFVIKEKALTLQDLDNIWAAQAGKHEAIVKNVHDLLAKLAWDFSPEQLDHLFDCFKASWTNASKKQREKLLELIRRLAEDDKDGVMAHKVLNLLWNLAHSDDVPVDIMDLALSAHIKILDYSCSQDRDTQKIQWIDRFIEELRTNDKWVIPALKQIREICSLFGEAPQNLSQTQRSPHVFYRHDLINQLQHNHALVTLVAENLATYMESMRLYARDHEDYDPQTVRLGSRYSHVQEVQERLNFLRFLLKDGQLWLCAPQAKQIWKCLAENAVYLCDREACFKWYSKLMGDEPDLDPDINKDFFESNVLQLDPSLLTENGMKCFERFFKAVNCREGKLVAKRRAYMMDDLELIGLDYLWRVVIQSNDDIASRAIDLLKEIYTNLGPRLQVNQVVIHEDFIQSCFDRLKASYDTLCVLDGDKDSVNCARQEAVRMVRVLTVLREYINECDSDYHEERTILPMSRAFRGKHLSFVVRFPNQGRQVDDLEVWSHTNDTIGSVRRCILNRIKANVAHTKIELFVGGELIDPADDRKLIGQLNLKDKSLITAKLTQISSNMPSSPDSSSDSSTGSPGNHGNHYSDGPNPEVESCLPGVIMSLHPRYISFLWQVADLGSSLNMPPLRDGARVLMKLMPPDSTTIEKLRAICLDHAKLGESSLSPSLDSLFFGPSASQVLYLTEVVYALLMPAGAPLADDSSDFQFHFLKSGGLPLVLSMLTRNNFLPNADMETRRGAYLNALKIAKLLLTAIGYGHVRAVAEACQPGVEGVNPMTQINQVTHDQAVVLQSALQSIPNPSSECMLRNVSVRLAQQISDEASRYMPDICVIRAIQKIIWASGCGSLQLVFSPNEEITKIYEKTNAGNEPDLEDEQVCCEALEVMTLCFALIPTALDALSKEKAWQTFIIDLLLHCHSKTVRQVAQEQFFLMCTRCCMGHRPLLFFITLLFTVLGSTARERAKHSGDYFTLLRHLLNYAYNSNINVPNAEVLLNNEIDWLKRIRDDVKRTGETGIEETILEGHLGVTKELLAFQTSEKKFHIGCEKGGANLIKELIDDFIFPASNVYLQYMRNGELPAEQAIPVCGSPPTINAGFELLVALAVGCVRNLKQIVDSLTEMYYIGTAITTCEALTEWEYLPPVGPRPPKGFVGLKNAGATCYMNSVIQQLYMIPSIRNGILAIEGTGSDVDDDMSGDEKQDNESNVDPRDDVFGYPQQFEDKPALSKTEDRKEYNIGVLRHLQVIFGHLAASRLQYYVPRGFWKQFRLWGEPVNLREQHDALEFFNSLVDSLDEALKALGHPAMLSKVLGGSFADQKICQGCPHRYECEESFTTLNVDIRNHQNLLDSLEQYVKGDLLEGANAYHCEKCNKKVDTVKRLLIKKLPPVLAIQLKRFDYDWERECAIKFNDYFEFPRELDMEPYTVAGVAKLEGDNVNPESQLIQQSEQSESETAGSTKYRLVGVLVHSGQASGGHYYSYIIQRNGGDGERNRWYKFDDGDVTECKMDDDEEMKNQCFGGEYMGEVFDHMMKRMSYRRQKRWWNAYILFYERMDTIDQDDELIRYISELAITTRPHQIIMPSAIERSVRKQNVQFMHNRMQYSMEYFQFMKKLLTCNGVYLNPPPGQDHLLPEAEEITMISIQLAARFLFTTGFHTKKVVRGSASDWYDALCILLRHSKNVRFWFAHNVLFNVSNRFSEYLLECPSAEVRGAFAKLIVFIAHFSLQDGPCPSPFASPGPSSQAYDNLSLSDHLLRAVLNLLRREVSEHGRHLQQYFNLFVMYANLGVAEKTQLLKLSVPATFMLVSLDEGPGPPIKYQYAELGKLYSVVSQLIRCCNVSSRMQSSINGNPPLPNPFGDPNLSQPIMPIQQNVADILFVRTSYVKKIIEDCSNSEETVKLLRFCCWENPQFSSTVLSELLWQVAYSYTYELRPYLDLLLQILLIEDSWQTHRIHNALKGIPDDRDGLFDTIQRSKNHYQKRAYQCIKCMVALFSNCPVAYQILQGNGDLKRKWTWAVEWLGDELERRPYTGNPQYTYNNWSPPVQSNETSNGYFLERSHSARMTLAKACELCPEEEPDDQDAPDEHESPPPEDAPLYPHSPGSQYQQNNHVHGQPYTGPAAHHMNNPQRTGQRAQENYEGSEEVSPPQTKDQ
Outline: as §1

UniProt O00487 = molecular target: UniProt O00487
Chain of UniProt O00487 (O00487 whole entry): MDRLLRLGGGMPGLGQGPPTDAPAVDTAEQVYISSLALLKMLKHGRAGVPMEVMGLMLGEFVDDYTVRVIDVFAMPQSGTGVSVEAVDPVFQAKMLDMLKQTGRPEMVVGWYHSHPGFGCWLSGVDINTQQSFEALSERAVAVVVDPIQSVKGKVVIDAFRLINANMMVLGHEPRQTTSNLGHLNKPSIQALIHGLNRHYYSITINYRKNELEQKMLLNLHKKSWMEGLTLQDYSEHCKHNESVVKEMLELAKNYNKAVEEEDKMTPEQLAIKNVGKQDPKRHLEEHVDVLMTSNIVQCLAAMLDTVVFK
Outline: as §1

Measured: log2 ratio of Biotin-Ahx-Ub-VS probe labelling

O=C(CCl)N1CCC2(CCC(O)CC2)CC1
inactive: USP42 0.175 | USP46 0.0165 | USP47 -0.0514 | USP48 -0.0801 | USP5 0.218 | USP54 0.833 | USP7 -0.00495 | USP8 -0.382 | USP9X -0.156 | UniProt O00487 0.0439

— the supplement of paper PMC11732987, “Enantioselective OTUD7B fragment discovery through chemoproteomics screening and high-throughput optimisation” (Communications Chemistry, 2025)
